{
  "source": "PubChem BioAssay (NCATS)",
  "note": "Results filed as inconclusive are left out. Activity calls are given as the source filed them. The call rests on the fitted dose curve; in most records, active means well fitted inhibition curve with a large enough effect; inconclusive means small, poorly fitted or top-dose-only effect; inactive means flat fitted curve, though single readings scatter. On the % scale 0 is the no-effect control and ±100 the full control effect.",
  "data": [
    {"test": "P-glycoprotein substrates identified in KB-8-5-11 adenocarcinoma cell line, qHTS therapeutic library screen (AID 1346987); further: nearly all actives have a fitted effect of over 65% in size", "conditions": "KB-8-5-11 (P-gp overexpressing) viability, CellTiter-Glo, 72 h; series mostly up to 44.5 µM; activity change, negative = cytotoxicity: at the top concentration", "method_in_brief": "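Steps: plate 500 KB-8-5-11 cells/well in DMEM + 10% FCS (colchicine removed); pin compounds in dose-response; incubate 72 h, 37 degree C, 5% CO2; add CellTiter-Glo, 5 min; read luminescence.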", "values": [
      {"smiles": "C=C1C(OC(C)=O)[C@@]23CCC4[C@](C)(C(=O)O)CCC[C@@]4(C)[C@]2(O)CC[C@H]1C3", "note": "(stereo not given in full)", "activity change, negative = cytotoxicity": "-2.24% (inactive)"},
      {"smiles": "C[C@]1(O)CC[C@@H]2C(C(=O)O)=CO[C@@H](O[C@@H]3O[C@H](CO)[C@@H](O)[C@H](O)[C@H]3O)[C@@H]21", "activity change, negative = cytotoxicity": "8.38% (inactive)"},
      {"smiles": "CC(O)C(O)/C=C/C=C/C(=O)O[C@@H]1C=C(C(=O)O)[C@](O)(CO)[C@@]2(C)CCCC(C)(C)[C@H]12", "note": "(stereo not given in full)", "activity change, negative = cytotoxicity": "2.09% [at 17.3 µM] (inactive)"},
      {"smiles": "CC(=O)C1CCC(=O)N1Cc1ccccc1", "note": "(stereo not given)", "activity change, negative = cytotoxicity": "4.45% (inactive)"},
      {"smiles": "COc1ccc2[nH]c(S(=O)Cc3ncc(C)c(OC)c3C)nc2c1", "note": "(stereo not given)", "activity change, negative = cytotoxicity": "-10.2% (inactive)"},
      {"smiles": "CCCCS(=O)(=O)NC(Cc1ccc(OCCCCC2CCNCC2)cc1)C(=O)O", "note": "(stereo not given)", "activity change, negative = cytotoxicity": "0.242% (inactive)"},
      {"smiles": "C=C(C(=O)O)C1CC(O)C2(C)CCCC(C)(O)C2C1", "note": "(stereo not given)", "outcome": "inactive"},
      {"smiles": "CSCC1OC(n2cnc3c(=O)[nH]cnc32)C(O)C1O", "note": "(stereo not given)", "activity change, negative = cytotoxicity": "4.49% (inactive)"},
      {"smiles": "CCC1(O)CC2c3cc(OC)c(OC)cc3CCN2CC1CC(C)C", "note": "(stereo not given)", "activity change, negative = cytotoxicity": "-18.2% (inactive)"},
      {"smiles": "CC(C)C(NC(=O)c1ccc(O)cc1)C(=O)N1CCCC1C(=O)Nc1c(O)cccc1C(=O)O", "note": "(stereo not given)", "outcome": "inactive [at 17.3 µM]"}
    ]}
  ]
}
